The list is not random: actives were taken first. Their share in the collection is about 4.5%.
TIM10 inh – TIM10 yeast growth inhibition. AID 463195. S. cerevisiae TIM10 strain growth, BacTiter-Glo luminescence, 24 h. inhibition, % at 10 µM. hit rate 1.4% among 330,000;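 active = inhibition of 40% or more at the single tested concentration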;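 also: wild-type TIM10 isogenic control strain grown at permissive 25 °C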
PfHsp90 set2 – reduces growth (ATP signal) of yeast expressing P. falciparum Hsp90. S. cerevisiae expressing PfHsp90, BacTiter-Glo ATP, 48 h; yeast lacking PDR1 and PDR3 efflux regulators. hit rate 0.32% among 310,000. inhibition, % at 9.4 µM;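 active = every replicate shows inhibition above about 80%, whatever the replicate mean, limit read from the data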
tim23-1 inh – growth inhibitors of tim23-1 mutant yeast. S. cerevisiae tim23-1 growth, BacTiter-Glo luminescence, 24 h. inhibition, % at 20 µM. hit rate 1.3% among 330,000. AID 463212;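 active = growth inhibition of the mutant yeast at or above 50%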;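 also: temperature-sensitive mutant grown at 25 °C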
tim10-1 inh – tim10-1 yeast growth inhibition; inhibition, % at 20 µM; S. cerevisiae tim10-1 ts strain growth, BacTiter-Glo, 24 h; AID 463190; hit rate 2.2% among 330,000;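 active = inhibition of at least 40%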;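 also: mutant grown at 25 °C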
NLRP3 yeast inh – inhibitors of NALP3 inflammasome in yeast; Yeast reconstituted NLRP3/ASC/caspase-1, beta-gal luminescence, 24 h; AID 2825; inhibition, % at 10 µM; hit rate 0.39% among 330,000;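 active = inhibition of 50% or more; inactive = inhibition below 50%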
SKKanGAS inh – SKKanGAS growth inhibition; S. pyogenes SKKanGAS, kanamycin growth, BacTiter-Glo, 6 h; inhibition, % at 7.5 µM; hit rate 1.3% among 300,000; AID 1662;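 active = mean replicate score, as percent of positive control median, at least 50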;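 also: strain carries kanamycin resistance gene driven by streptokinase promoter and grows in 40 µg/ml kanamycin; loss of luminescence reflects streptokinase promoter inhibition or plain growth inhibition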
tim10-1 confirm – confirmation of tim10-1 mutant yeast growth inhibitors; shares compounds with tim10-1 inh; S. cerevisiae tim10-1 ts strain growth, BacTiter-Glo, 24 h; inhibition, % at 20 µM; hit rate 56% among 7,400;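 active = inhibition of yeast growth at or above a set limit in either of two repeat tests at 20 µM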;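 also: tim10-1 mutant grown at permissive 25 °C to find synthetic lethal compounds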
Numbers stand for hits; n = inactive; x = no result shown.

SMILES	TIM10 inh	PfHsp90 set2	tim23-1 inh	tim10-1 inh	NLRP3 yeast inh	SKKanGAS inh	tim10-1 confirm
C=C1CCN([C@H](C(=O)OCc2cccc(C)c2)C(C)C)S(=O)(=O)c2ccccc21	n	n	n	44	n	n	n
O=C1/C(=C/c2ccc([N+](=O)[O-])cc2)C=C(c2ccccc2)N1c1ccc(O)cc1	n	n	n	41	n	n	37
CC(C)(C)OC(=O)N1CCC[C@H]1c1nnc(SCc2ccc(Cl)cc2Cl)o1	n	n	n	40	n	n	n
Cc1ccccc1SCC(=O)Nc1cc(C(F)(F)F)ccc1N1CCOCC1	n	n	n	44	n	n	34
COc1ccc(C(=O)O)cc1S(=O)(=O)Nc1ccc2cn[nH]c2c1	n	n	n	n	n	x	x
CCCC1=NN2C(=N)/C(=C\c3cc(C)n(Cc4ccccc4)c3C)C(=O)N=C2S1	n	n	n	n	n	n	x
COc1ccc(Cl)cc1NC(=O)CN(C)C(=O)C12CC3CC(CC(Cl)(C3)C1)C2	n	n	n	43.0	n	n	34.2
O=S(=O)(Nc1ccc(S(=O)(=O)Nc2nccs2)cc1)c1ccc2c(c1)OCCO2	n	x	n	n	n	n	x
COc1ccc(F)cc1S(=O)(=O)n1nnc2ccccc21	n	n	n	50.3	n	n	41.0
CC(=O)c1ccc(NC(=O)c2ccc(S(=O)(=O)N3CCCC3)cc2)cc1	n	n	n	n	n	n	x
Cc1onc(-c2ccc3c(c2)OCO3)c1-c1ccc2[nH]ccc2c1	n	n	n	54	n	n	40
COc1cc(/C=C/C(=O)O)ccc1OS(=O)(=O)c1c(C)cc(C)cc1C	n	x	n	n	n	x	x
O=C(Oc1ccccc1O)c1cccc2ccccc12	n	x	n	47	n	n	34
CCCSc1nnc(CSc2nc3ccccc3s2)n1-c1ccccc1	n	n	n	44	n	n	33
CC12CCC(C(=O)N3CCN(C(c4ccccc4)c4ccccc4)CC3)(OC1=O)C2(C)C (centres undefined)	n	n	n	41	n	n	n
Cc1nc([N+](=O)[O-])c(Sc2nc3ccccc3[nH]2)n1Cc1ccccc1	n	n	n	44	n	n	n
CC(C)(C)NC(=O)NC(=O)COc1ccc(Br)cc1Br	n	n	n	46	n	n	34
COc1ccc(OC)c(C(=O)c2coc3ccc(O)c(CN(C)C)c23)c1	n	n	n	n	n	n	x
O=C(NNC(=O)c1ccc([N+](=O)[O-])o1)c1ccccc1	n	n	n	n	n	n	x
O=C(NCCCSc1ccccc1)c1cc(Cl)ccc1O	n	n	n	47	n	n	n
CS(=O)(=O)c1ccc(C(=O)OCC(=O)NCc2cccs2)cc1[N+](=O)[O-]	n	n	n	n	n	x	x
CC(c1nnc(SCC(=O)N(C)C2CCS(=O)(=O)C2)n1-c1ccccc1)N(C)C (centres undefined)	n	n	n	n	n	x	x
O=C(Cc1ccc(Br)cc1)NCCCn1ccnc1	n	n	n	n	n	n	x
Cc1c(Cl)cccc1NC(=S)/C(=C(\[O-])c1ccc(Cl)s1)[n+]1ccccc1	n	n	n	47.1	n	n	36.5
N#Cc1nc(-c2cccs2)oc1NCc1ccco1	n	n	n	n	n	n	x
SMILES	TIM10 inh	PfHsp90 set2	tim23-1 inh	tim10-1 inh	NLRP3 yeast inh	SKKanGAS inh	tim10-1 confirm
Cc1cccc(N2CCN(C(=O)C3CCN(S(=O)(=O)c4cccc5nsnc45)CC3)CC2C)c1 (centres undefined)	n	n	n	40.3	n	n	n
C=CCc1cccc(CNc2ccc(Br)cc2)c1O	n	n	n	43	n	n	64
CC1=CC2=C(OC1N(C)C)c1cccc3cccc(c13)C2=O (centres undefined)	n	x	n	47	n	n	55
C=CCN(Cc1cc(OC)ccc1OC)C(=O)c1cc2ccc(OC)cc2[nH]1	n	n	n	n	n	n	x
Cc1c(Br)c([N+](=O)[O-])nn1CC(=O)N1CCc2ccccc21	n	n	n	n	n	n	x
COc1ccc(C(=O)NCCS(=O)(=O)NCc2cccnc2)cc1	n	n	n	n	n	n	x
O=C1/C(=C/c2ccc([N+](=O)[O-])cc2)C=C(c2ccccc2)N1c1ccccc1	n	n	n	n	n	n	x
COc1ccc(Cl)cc1NC(=O)CNc1ccccc1CN(C)C1CCCCC1	n	n	n	43	n	n	30
Cc1ccc(-c2nc(N)sc2C)cc1	n	n	n	n	n	n	x
CC1(C2CC2)NC(=O)N(CC(=O)N2CCN(S(=O)(=O)c3ccc(F)c(F)c3)CC2)C1=O (centres undefined)	n	n	n	n	n	x	x
Fc1cccc(NC(=S)NCc2ccccc2Cl)c1	n	n	n	50	n	n	44
OC(COc1ccc2cc(Br)ccc2c1)CN1CCN(c2ccccn2)CC1 (centres undefined)	n	n	n	41	n	n	n
COc1ccc(C(OC(=O)c2ccco2)C(=O)NC2CCCCC2)cc1OC (centres undefined)	n	x	n	45	n	n	n
COC(=O)c1cc(-c2ccc(Cl)cc2Cl)n[nH]1	n	n	n	n	n	n	x
O=C1C=C(c2ccc(F)c(Cl)c2)C[C@@H](c2ccc(F)cc2)C1	n	n	n	n	n	x	x
O=[N+]([O-])c1ccc(OCCO)c(P(=O)(c2ccccc2)c2ccccc2)c1	n	n	n	n	n	n	x
O=C(CSc1cccc2cccnc12)N1CCCC1	n	n	n	42	n	n	34
CCn1c(-c2ccccc2O)n[nH]c1=S	n	n	n	n	n	n	x
O=C(CNc1cccc2ccccc12)N/N=C/c1ccccn1	n	x	n	n	n	n	x
Cc1ccc(C)c(NC(=O)CSc2nc(N)c(NC(=O)c3cccs3)c(=O)[nH]2)c1	x	n	x	x	x	x	x
Cc1ccc(S(=O)(=O)Nc2ccc(Nc3ccccc3)cc2)cc1	n	n	n	43	n	n	n
CNCCCOc1ccc(Cl)cc1C(C)(C)C	n	n	n	41	n	n	n
O=C(CN1CCN(S(=O)(=O)c2ccc(F)cc2)CC1)Nc1ccc(Cl)c(C(F)(F)F)c1	n	n	n	44	n	n	39
Cc1nnc(N/N=C/c2cccc(OCc3ccc(Cl)c(Cl)c3)c2)n1N	n	n	n	43	n	n	36
CCn1c(-c2cc(-c3cccc(OC)c3)nc3ccccc23)n[nH]c1=S	n	x	n	43	n	n	n
CC12CC(NC(=O)N1c1cccc(C(=O)NCc3ccccn3)c1)c1ccccc1O2 (centres undefined)	n	n	n	n	n	n	x

Compound activity deposited in PubChem BioAssay by several laboratories.
